Only some compounds are listed: those with a hit (about 21% of all), similar ones and a draw of the others.
Shiga toxin inh: blocks Shiga toxin action in Vero cells; hit rate 9.2% among 290,000; inhibition, % at 38.7 µM; AID 2315; Vero cells, Shiga toxin protein synthesis inhibition reporter; in the data active = inhibition mostly above about 28%, no sharp cut-off; inactive = mostly below about 43%
Pf growth 48h: inhibits P. falciparum growth in the first generation, 48 h; P. falciparum luciferase growth in erythrocytes, 48 h; Potency, µM (top dose mostly 28.7 µM), most hits filed as inhibitors; hit rate 5.9% among 310,000
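Parasite viability was followed by luminescence of a genomically integrated firefly luciferase. Cultures held 0.1% parasitemia at 2% hematocrit (final), incubated under 5% CO2 at 37 C.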
HCV inhibitor: HCV inhibition. Huh7.5.1 HCVcc-Cre infection, luciferase reporter, 44 h. Potency, µM (titrated, usually from 41.8 µM), most hits filed as inhibitors. hit rate 3.4% among 340,000
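Reporter virus HCVcc-Cre (~0.5 moi) infects cells exposed to compound; seeding density 1,000 cells/well with 4 h settling beforehand. Luminescence, 15 sec read, taken 44 h post-infection following a 15 min RT substrate incubation.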
AMA1-RON2 inh: AMA1-RON2 (P. falciparum) interaction inhibition; hit rate 0.2% among 360,000; AID 720542; AlphaScreen AMA1-biotinylated RON2 peptide binding; Potency, µM (titrated, usually from 58.2 µM), most hits filed as inhibitors; note: nearly all actives have a fitted effect of over 45% in size
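AMA1 (3D7) with his tag at 25 nM final met compounds first, then biotinylated RON2 peptide at 25 nM; detection used donor plus acceptor beads, 10 µg/mL apiece, read by AlphaScreen after 30 min at room temperature.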
Pf growth 96h: P. falciparum growth inhibition at 96 hours | P. falciparum luciferase reporter growth, 96 h | Potency, µM (series often up to 28.7 µM), hits mostly inhibitors | hit rate 6.9% among 320,000 | AID 504834
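Two parasite generations (96 h, 37 C, 5% CO2) of compound exposure in infected erythrocytes (0.05% parasitemia, 2% hematocrit). Luciferase-reporter P. falciparum; decreased luminescence indicates inhibited growth, aimed at apicoplast-acting delayed death.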
CHX counter: counter-screen hit for Shiga toxin inhibitors, cycloheximide | cell reporter, cycloheximide protein synthesis inhibition counterscreen | max response, % | hit rate 12% among 300,000; in the data active = max response mostly above about 13%, no sharp cut-off; inactive = mostly below about 14%; note: read at 38.3 µM for the half of the compounds with a filed dose
Of the large screens only hits and unclear results are named; the others gave an inactive call. Unless noted, calls come from the whole dose curve; as a rule, active = well fitted curve in the direction sought with a large enough effect; inconclusive = small, poorly fitted or top-dose-only effect, or another doubt; inactive = no such curve, though single readings can be large; an effect the other way counts as inactive or inconclusive.

COC(=O)[C@@]12C[C@@H](CC(=O)N3CCC(c4ccccc4)CC3)C(=O)N(Cc3cccc4ccccc34)C1=CCC(C)(C)C2	none (no result: Shiga toxin inh, Pf growth 48h, HCV inhibitor, Pf growth 96h, CHX counter)
CSC1=NC(C(Cl)(Cl)Cl)N=C(c2ccc(C)cc2)N1 (stereo unspecified)	Pf growth 48h 12µM, HCV inhibitor inconclusive, Pf growth 96h inconclusive
CCC(=O)N1CCN(c2ccc(NC(=O)c3ccc4ccccc4c3)cc2)CC1	Pf growth 96h inconclusive
COc1ccc(OC)c(-c2cc(C(=O)Nc3c(C)n(C)n(-c4ccccc4)c3=O)no2)c1	none
O=C(NCC(F)(F)F)Nc1cccnc1	Pf growth 96h 14.7µM
O=C(CSc1nnc(-c2ccccc2Cl)o1)Nc1ccc2c(c1)OCCO2	none
CC(=O)Nc1ccc(C(=O)N2CCOCC2c2cc(C(=O)NCc3ccccc3)no2)cc1 (stereo unspecified)	none (no result: Shiga toxin inh, Pf growth 48h, HCV inhibitor, Pf growth 96h, CHX counter)
COc1cc(CNC(=O)Nc2nc(C(N)Cc3ccc(C(F)(F)F)cc3)cs2)cc(OC)c1OC (stereo unspecified)	none (no result: Shiga toxin inh, Pf growth 48h, HCV inhibitor, Pf growth 96h, CHX counter)
O=C(c1cc2cc(Cl)ccc2o1)N1CCCC1	Shiga toxin inh 88.7, Pf growth 48h inconclusive, Pf growth 96h inconclusive, CHX counter 48.5
CCCC1OC(c2ccco2)OCC1CC (stereo unspecified)	none (no result: Shiga toxin inh, Pf growth 48h, Pf growth 96h, CHX counter)
O=C(NC(=S)Nc1ccc2oc(=O)ccc2c1)c1cc2ccccc2o1	none
O=P(CCCO)(Cc1ccccc1)Cc1ccccc1	none
CCCCc1ccc(-c2nc(-c3ccncc3)no2)cc1	Shiga toxin inh 73, CHX counter 39
Cc1nc2ccc(NC(=O)[C@@H](NC(=O)c3c(F)cccc3F)C(C)C)cc2s1	Pf growth 48h 2.1µM, HCV inhibitor inconclusive, Pf growth 96h inconclusive (no result: Shiga toxin inh, CHX counter)
CCOC(=O)N1CCN(C(=O)C(CC(C)C)NS(=O)(=O)c2ccc3c(c2)oc(=O)n3C)CC1 (stereo unspecified)	Pf growth 96h 10.4µM (no result: Pf growth 48h)
Cc1cccc(NC(=O)[C@H](Cc2c[nH]c3ccccc23)NC(=O)[C@@H]2Cc3ccccc3CN2)c1	Pf growth 48h 8.28µM, HCV inhibitor 3.98µM, Pf growth 96h 11.7µM, CHX counter 13.6
CCOC(=O)COc1coc(CN2CCN(c3ccccc3)CC2)cc1=O	Pf growth 96h inconclusive
CC(C)Cc1nnc(NC(=O)c2ccc3c(=O)n4c(nc3c2)CCC4)s1	none (no result: HCV inhibitor)
CC(C)(C)NC(=O)C(c1cccs1)N(CC1CCCO1)C(=O)Cn1nnc(-c2cccs2)n1 (stereo unspecified)	Pf growth 48h inconclusive, AMA1-RON2 inh inconclusive (no result: Pf growth 96h)
COC(=O)CN1CC(=O)c2ccccc2S1(=O)=O	none (no result: Pf growth 48h, HCV inhibitor, AMA1-RON2 inh, Pf growth 96h)
CCCCNC(=S)Nc1ccc([N+](=O)[O-])cc1	Pf growth 48h inconclusive, HCV inhibitor inconclusive
CCOc1ccccc1NC(=O)Nc1cccc(C(C)=O)c1	HCV inhibitor 7.1µM (no result: Pf growth 48h)
Cn1nc(-c2ccccc2)cc1NC(=O)[C@@H]1O[C@H](CO)[C@H](O)[C@H](O)[C@H]1O	none (no result: Shiga toxin inh, Pf growth 48h, HCV inhibitor, Pf growth 96h, CHX counter)
O=C(NCCC1=CCCCC1)c1cc(S(=O)(=O)N2CCOCC2)c(Cl)cc1Cl	Pf growth 48h inconclusive (no result: Shiga toxin inh, CHX counter)
Cc1cc(C(=O)CCl)c(C)n1-c1c(C)n(C)n(-c2ccccc2)c1=O	Pf growth 48h 8.3µM, HCV inhibitor 8.9µM, Pf growth 96h 6.6µM
Cc1ccc2c(c1)c(N=O)c(O)n2Cc1ccc(Cl)cc1	Pf growth 48h 12µM
CCOc1ccc(NC(=O)CN2C(=O)COc3ccc(S(=O)(=O)N4CCCCC4)cc32)cc1	Pf growth 48h inconclusive, HCV inhibitor inconclusive
CN(C)CCCNc1nc(-c2ccc(Cl)cc2)nc2ccccc12	Pf growth 48h 10.4µM, HCV inhibitor inconclusive
Cc1ccc(NC(=O)c2nc3nccc(C)n3n2)c(C)c1	Shiga toxin inh 80, CHX counter 30
Fc1ccc(/C=N/NC(=S)Nc2ccc(Cl)cc2Cl)cc1	HCV inhibitor inconclusive, Pf growth 96h 2.1µM
CCc1ccc(NC(=O)[C@H](Cc2c[nH]c3ccccc23)NC(=O)[C@@H]2Cc3ccccc3CN2)cc1	Shiga toxin inh 28.3, Pf growth 48h inconclusive, HCV inhibitor 3.55µM, Pf growth 96h inconclusive
CCS(=O)(=O)N1CCC(C(=O)Oc2ccccc2OC)CC1	Pf growth 96h 13µM
COc1cc(C#Cc2c(-c3cncn3C)n(C)c3ccc(-c4cc(OC)c(OC)c(OC)c4)cc23)cc(OC)c1	HCV inhibitor 11µM (no result: Shiga toxin inh, Pf growth 48h, Pf growth 96h, CHX counter)
CCc1noc(C)c1C(=O)Nc1nc(-c2ccc(Cl)cc2Cl)cs1	HCV inhibitor 10µM
C=CCN(c1ccccc1)S(=O)(=O)c1cccc(C(=O)Nc2ccc(N3CCOCC3)cc2)c1	HCV inhibitor 7.1µM, AMA1-RON2 inh inconclusive, Pf growth 96h inconclusive (no result: Shiga toxin inh, CHX counter)
Cc1ccc2ccccc2c1NC(=O)CNCc1ccccc1	none (no result: Shiga toxin inh, Pf growth 48h, HCV inhibitor, Pf growth 96h, CHX counter)
